From PubChem BioAssay come the findings set out here.

Activity calls are given as the source filed them. Unless noted, the rule behind the calls is not given here.

Test [1] has as its system Wnt5a (protein binding on small-molecule microarray). In words: Wnt5a binders on small-molecule microarray, primary screen, biophysical, 635/667 nm fluorescence (AID 1142).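 Note: fluorescence read at 667 nm with signal to noise per printed feature.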 As to conditions: 635 nm fluorescence, higher = more signal.
Test [2] in a line: cell viability in Huh7 cells, primary screen, cytotoxicity control for HCV replication inhibitor project, CellTiter-Glo luminescence, basal, 48 h (AID 1143).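 Note: Huh7 hepatoma cells carrying a hepatitis C replication reporter with no stimulus; test concentration not given here.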 Particulars: Huh7 HCV replicon, higher = more signal, called active from +8 up or from −8 down. For orientation: Cellular ATP, detected with luciferase, serves as a proxy for viable cell number.
Test [3] can be described thus: P. aeruginosa biofilm formation inhibitors, primary screen, PAO1 strain, BacTiter-Glo luminescence, LB-PBS (AID 1144). As to conditions: 12 h, higher = more signal.
A short description of test [4]: CREB reporter modulators without forskolin, primary screen, cell-based, PC12, CRE-LacZ reporter, unstimulated (AID 1145). As to conditions: no forskolin, luminescence, 4.5 h, higher = more signal, called active from +8 up or from −8 down.
Test [5] can be described thus: CREB reporter modulators under forskolin, primary screen, cell-based, PC12, CRE-LacZ reporter, forskolin-stimulated (AID 1146).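 Note: PC12 cells with 6xCRE LacZ reporter stimulated by forskolin 10 µM; beta-galactosidase reporter signal reflecting CREB driven transcription.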 Particulars: luminescence, 4.5 h, higher = more signal, called active from +8 up or from −8 down.
In test [6] the target is Streptavidin (Streptomyces avidinii) (UniProt P22629). In words: streptavidin binders on small-molecule microarray, primary screen, artefact control for SMM compound annotation, biophysical, 635/667 nm fluorescence (AID 1147).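 Note: signal reflects streptavidin binding to arrayed compounds as a control protein.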 Particulars: streptavidin binding, higher = more signal.
Sequence of Streptavidin (Streptomyces avidinii) (P22629 whole entry, looked up): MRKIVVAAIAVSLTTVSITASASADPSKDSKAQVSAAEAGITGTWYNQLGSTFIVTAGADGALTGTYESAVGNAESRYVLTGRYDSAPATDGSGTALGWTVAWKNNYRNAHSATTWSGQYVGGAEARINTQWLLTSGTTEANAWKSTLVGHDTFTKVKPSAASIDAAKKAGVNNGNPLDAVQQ
The nature of test [7]: small-molecule binders of probe aInhba, primary screen, biochemical, small-molecule microarray, 635/667 nm fluorescence (AID 1148).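 Note: score merges 667nm spot fluorescence with signal-to-noise for antibody binding to printed compounds.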 As to conditions: higher = more signal.
In test [8] the target is Torsin-1A (Homo sapiens) (UniProt O14656). In words: torsin A binders from cell lysate, primary screen, small-molecule microarray, wild-type, 635/667 nm (AID 1149). As to conditions: COS7 hTOR1A-WT lysate, 635 nm fluorescence, higher = more signal.
Sequence of Torsin-1A (Homo sapiens) (O14656 whole entry, looked up): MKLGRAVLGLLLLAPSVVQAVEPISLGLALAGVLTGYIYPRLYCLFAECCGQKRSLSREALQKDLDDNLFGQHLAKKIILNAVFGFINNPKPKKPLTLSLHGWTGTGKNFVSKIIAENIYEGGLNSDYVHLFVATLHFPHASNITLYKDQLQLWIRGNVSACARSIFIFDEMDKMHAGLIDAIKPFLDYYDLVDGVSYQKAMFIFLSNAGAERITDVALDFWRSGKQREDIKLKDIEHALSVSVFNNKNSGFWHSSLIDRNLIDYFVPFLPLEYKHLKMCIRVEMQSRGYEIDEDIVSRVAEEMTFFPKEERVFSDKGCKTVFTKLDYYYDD
Test [9] has the same target. In words: small-molecule binders of mutant TOR1A in lysate, primary screen, cell lysate, small-molecule microarray, COS7 lysate, 635/667 nm fluorescence (AID 1150).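 Note: score pools 667 nm emission and signal to noise measuring lysate protein binding.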 Particulars: COS7 hTOR1A mutant lysate, 635 nm fluorescence, higher = more signal.
Test [10] has as its system Sonic hedgehog protein (Shh). The test can be described thus: small-molecule binders of Shh protein, primary screen, biochemical, small-molecule microarray, 635/667 nm fluorescence (AID 1151).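 Note: Shh protein binding to compounds spotted on small-molecule microarray slides; score combines spot fluorescence intensity with signal-to-noise across triplicate slides.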 As to conditions: small-molecule microarray binding, 635 nm fluorescence; higher = more signal.
Test [11] in a line: E. coli DRC41 culture turbidity changes, primary screen, E. coli filamentation inducer project, strain DRC41, OD650, 48 h (AID 1152).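 Note: E. coli MC1000 strain DRC41 lacking acrAB efflux pump and sulA.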 As to conditions: E. coli DRC41 (acrAB sulA), higher = more signal, called active from +8 up or from −8 down.
Test [12] can be described thus: small-molecule binders of probe aLefty1, primary screen, biochemical, small-molecule microarray, 635/667 nm fluorescence (AID 1153).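 Note: score merges spot fluorescence with signal-to-noise ratio from the scanned slide images.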 Particulars: higher = more signal.
The nature of test [13]: PSAC antagonists in infected red cells, primary screen, cell-based, P. falciparum Indochina, OD700, 1 h (AID 1154). Particulars: P. falciparum Indochina infected RBC osmotic lysis, higher = more signal, called active from +8 up or from −8 down.
Test [14] can be described thus: PSAC antagonists in infected red cells, primary screen, cell-based, P. falciparum Indochina, OD700, 2 h (AID 1155).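 Note: lysis reports solute entry through the parasite surface anion channel PSAC; channel blockers reduce lysis of infected cells.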 As to conditions: P. falciparum Indochina infected erythrocytes, osmotic lysis OD700; higher = more signal, called active from +8 up or from −8 down.
Test [15] can be described thus: osmotic lysis modulators in infected erythrocytes, primary screen, PSAC antagonist project, cell-based, P. falciparum Indochina, OD700, 3 h (AID 1156). As to conditions: higher = more signal, called active from +8 up or from −8 down.
The nature of test [16]: PSAC antagonists in infected red cells, primary screen, cell-based, P. falciparum Indochina, OD700, 18 h (AID 1157). As to conditions: P. falciparum Indochina infected erythrocytes, osmotic lysis OD700, 18 h; higher = more signal, called active from +8 up or from −8 down.
Test [17] is described as follows: modulators of S6 phosphorylation in cells, primary screen, cell-based, A549, cytoblot, luminescence, serum-stimulated (AID 1158).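 Note: serum-stimulated A549 lung adenocarcinoma cells; signal is phosphorylated S6 detected by cytoblot immunostaining with HRP secondary.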 Particulars: A549 phospho-S6 cytoblot, 5 h, higher = more signal.
For test [18], the target named is NADPH oxidase 2 (Homo sapiens) (UniProt P04839). The test can be described thus: NOX2-dependent H2O2 signal modulators, primary screen, NOX inhibitor project, cell-based, HEK293-NOX2, PMA-stimulated, Amplex Red fluorescence (AID 1159). Note: test concentration not given here. As to conditions: 45 min, higher = more signal, called active from +8 up or from −8 down.
Sequence of NADPH oxidase 2 (Homo sapiens) (P04839 whole entry, looked up): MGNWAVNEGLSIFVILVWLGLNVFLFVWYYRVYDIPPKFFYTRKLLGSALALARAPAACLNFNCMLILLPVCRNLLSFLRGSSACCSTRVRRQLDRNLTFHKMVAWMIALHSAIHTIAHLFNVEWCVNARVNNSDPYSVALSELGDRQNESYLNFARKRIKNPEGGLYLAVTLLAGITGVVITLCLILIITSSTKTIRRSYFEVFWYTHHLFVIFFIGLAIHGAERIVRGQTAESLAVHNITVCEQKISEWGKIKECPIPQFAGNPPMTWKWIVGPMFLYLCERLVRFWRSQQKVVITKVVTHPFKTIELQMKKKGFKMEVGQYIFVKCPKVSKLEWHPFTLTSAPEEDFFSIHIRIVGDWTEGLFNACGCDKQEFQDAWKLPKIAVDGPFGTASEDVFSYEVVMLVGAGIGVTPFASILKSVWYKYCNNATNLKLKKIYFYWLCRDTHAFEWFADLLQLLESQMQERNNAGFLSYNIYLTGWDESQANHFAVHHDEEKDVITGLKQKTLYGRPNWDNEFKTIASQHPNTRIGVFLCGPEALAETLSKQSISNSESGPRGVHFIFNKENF
Test [19] concerns the target NADPH oxidase 4 (Homo sapiens) (UniProt Q9NPH5). The test can be described thus: NOX4-dependent H2O2 signal modulators, primary screen, NOX inhibitor project, cell-based, HEK293-NOX4, tetracycline-induced, Amplex Red fluorescence (AID 1160). As to conditions: 45 min, higher = more signal, called active from +8 up or from −8 down.
The target in test [20] is NADPH oxidase 5 (Homo sapiens) (UniProt Q96PH1). In words: NOX5-dependent H2O2 signal modulators, primary screen, NOX inhibitor project, cell-based, HEK293-NOX5, Amplex Red fluorescence (AID 1161). As to conditions: HEK293-NOX5, ionomycin, 45 min, higher = more signal.
Sequence of NADPH oxidase 5 (Homo sapiens) (Q96PH1 whole entry, looked up): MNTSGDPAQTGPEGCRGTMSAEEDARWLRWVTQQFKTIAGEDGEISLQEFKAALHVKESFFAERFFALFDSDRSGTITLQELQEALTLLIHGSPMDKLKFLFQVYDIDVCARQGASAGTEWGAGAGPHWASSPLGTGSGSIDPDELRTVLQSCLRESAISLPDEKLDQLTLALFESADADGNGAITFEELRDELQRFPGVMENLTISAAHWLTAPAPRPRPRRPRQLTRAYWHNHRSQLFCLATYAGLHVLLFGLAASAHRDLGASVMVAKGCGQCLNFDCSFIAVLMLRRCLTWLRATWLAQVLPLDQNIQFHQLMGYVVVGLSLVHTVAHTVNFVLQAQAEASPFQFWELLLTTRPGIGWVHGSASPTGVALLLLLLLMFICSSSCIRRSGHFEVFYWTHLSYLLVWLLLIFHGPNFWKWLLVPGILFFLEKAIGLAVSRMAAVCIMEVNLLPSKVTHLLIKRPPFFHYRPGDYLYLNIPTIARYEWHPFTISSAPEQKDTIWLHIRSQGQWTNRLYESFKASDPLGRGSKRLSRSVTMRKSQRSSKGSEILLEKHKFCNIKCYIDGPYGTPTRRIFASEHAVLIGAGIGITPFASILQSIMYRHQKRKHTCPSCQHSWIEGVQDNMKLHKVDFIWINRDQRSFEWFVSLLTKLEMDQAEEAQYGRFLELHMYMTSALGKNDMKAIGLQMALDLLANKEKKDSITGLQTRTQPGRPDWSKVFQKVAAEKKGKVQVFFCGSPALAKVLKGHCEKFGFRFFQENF

Sequence of NADPH oxidase 4 (Homo sapiens) (Q9NPH5 whole entry, looked up): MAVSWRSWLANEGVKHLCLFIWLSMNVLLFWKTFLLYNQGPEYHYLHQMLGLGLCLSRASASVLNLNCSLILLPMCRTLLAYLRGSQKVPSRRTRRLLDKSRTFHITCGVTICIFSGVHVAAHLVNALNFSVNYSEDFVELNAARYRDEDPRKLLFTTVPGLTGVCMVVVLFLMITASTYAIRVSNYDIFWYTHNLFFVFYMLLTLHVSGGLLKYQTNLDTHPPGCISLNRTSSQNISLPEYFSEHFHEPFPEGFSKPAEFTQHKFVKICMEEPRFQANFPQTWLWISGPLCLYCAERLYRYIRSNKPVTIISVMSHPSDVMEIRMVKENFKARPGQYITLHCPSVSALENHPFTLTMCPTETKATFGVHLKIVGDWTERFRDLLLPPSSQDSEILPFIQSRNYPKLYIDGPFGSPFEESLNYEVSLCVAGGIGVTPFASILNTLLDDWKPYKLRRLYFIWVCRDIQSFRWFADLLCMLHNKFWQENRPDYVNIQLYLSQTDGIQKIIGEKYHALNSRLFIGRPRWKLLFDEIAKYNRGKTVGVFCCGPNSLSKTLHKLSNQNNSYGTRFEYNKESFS

Consider `O=C(NCCN1CCOCC1)[C@@H]1c2ccccc2C(=O)N(Cc2cc(C(F)(F)F)cc(C(F)(F)F)c2)[C@H]1c1ccc(CO)cc1`, for which the composite z-score in test [1] was 0.556; in test [6] it was -0.601; in test [7], 0.0154; in test [8], -0.027; in [9], 0.133; in [10], -0.211. Moreover, in test [12], the composite z-score was determined as 0.0479. The z-score in [2] is -0.0199 (inactive); in [3] it was 0.623 (inactive); in test [4], 0.468 (inactive); in [5], -0.713 (inactive); in test [11], -0.0112 (inactive); in test [13], 2.81 (inactive). Also, the z-score in [14] is 1.44 (inactive); in test [15], 0.591 (inactive); in test [16], 0.526 (inactive); in test [17], -0.474; in [18], -0.0635 (inactive); in test [19], 0.271 (inactive). In test [20], this molecule showed a z-score of 2.36.

As to `O=C(NC1CC1)[C@@H]1c2ccccc2C(=O)N(Cc2cc(F)cc(C(F)(F)F)c2)[C@H]1c1ccc(CO)cc1`, the composite z-score is 0.518 in [1]; -0.685 in [6]; -0.0468 in test [7]; 0.517 in test [8]; 0.543 in [9]; -0.296 in [10]. The same molecule yielded a composite z-score in test [12] of -0.205. Moreover, the z-score is -0.335 (inactive) in [2]; -0.435 (inactive) in test [3]; 0.001 (inactive) in test [4]; 0.162 (inactive) in test [5]; -0.857 (inactive) in [11]; 1.88 (inactive) in test [13]. Besides, the z-score is 0.115 (inactive) in test [14]; 0.943 (inactive) in [15]; 0.0358 (inactive) in [16]; -0.185 in test [17]; -0.0603 (inactive) in test [18]; 0.463 (inactive) in [19]. The same molecule gave a z-score in test [20] of 0.515.

`COc1ccc(C(O)C2C=CC3C(=O)N(C)C(=O)C3N2NC(=O)OC(C)(C)C)c2ccccc12` (stereo not given): the composite z-score in test [1] is 0.364; in test [6], 1.13; in test [7] it was -0.137; in test [8], 0.177; in test [9], 0.644; in test [10], -0.416. The composite z-score in test [12] is 0.445. Also, the z-score in [2] is -0.144 (inactive); in test [3], -0.0855 (inactive); in test [4], 1.58 (inactive); in test [5] it was -0.0415 (inactive); in test [11] it was -1.17 (inactive); in test [13], 1.9 (inactive). Further, the z-score is 1.09 (inactive) in test [14]; 0.0084 (inactive) in test [15]; 1.2 (inactive) in [16]; -1.16 in [17]; -0.674 (inactive) in [18]; -1.92 (inactive) in test [19]. In [20], this molecule yielded a z-score of 0.384.

Take `CCCC=C(CCC)[C@@H](NC(=O)OCC(C)C)c1ccccc1`: the composite z-score was 1.33 in test [1]; 0.576 in test [6]; 0.613 in test [7]; 0.0387 in test [8]; -0.0475 in [9]; 0.661 in [10]. In test [12], this molecule registered a composite z-score of 2.47. The z-score is -3.28 (inactive) in test [2]; 0.173 (inactive) in test [3]; 0.766 (inactive) in test [4]; 1.43 (inactive) in test [5]; -1.93 (inactive) in test [11]; -0.725 (inactive) in test [13]. Also, the z-score in test [14] was -0.732 (inactive); in [15], 0.455 (inactive); in [16], -1.61 (inactive); in test [17], 1.44; in [18], -4.11 (inactive); in [19] it was -3.58 (inactive). The molecule also showed a z-score in test [20] of -2.7.
